For 37 compounds, outcome and Potency results are on record in PubChem BioAssay (NCATS).

Records with an inconclusive call do not appear. A call without a number means that no potency is given here. Calls of active or inactive are those of the source. Unless noted, the call rests on the fitted dose curve; in most records, active means well fitted curve in either direction with a large enough effect (not every such curve was filed as active); inconclusive means small, poorly fitted or top-dose-only effect, or another doubt; inactive means flat fitted curve, though single readings scatter.

Sequence of Cytochrome P450 3A4 (Homo sapiens) (P08684 whole entry, looked up): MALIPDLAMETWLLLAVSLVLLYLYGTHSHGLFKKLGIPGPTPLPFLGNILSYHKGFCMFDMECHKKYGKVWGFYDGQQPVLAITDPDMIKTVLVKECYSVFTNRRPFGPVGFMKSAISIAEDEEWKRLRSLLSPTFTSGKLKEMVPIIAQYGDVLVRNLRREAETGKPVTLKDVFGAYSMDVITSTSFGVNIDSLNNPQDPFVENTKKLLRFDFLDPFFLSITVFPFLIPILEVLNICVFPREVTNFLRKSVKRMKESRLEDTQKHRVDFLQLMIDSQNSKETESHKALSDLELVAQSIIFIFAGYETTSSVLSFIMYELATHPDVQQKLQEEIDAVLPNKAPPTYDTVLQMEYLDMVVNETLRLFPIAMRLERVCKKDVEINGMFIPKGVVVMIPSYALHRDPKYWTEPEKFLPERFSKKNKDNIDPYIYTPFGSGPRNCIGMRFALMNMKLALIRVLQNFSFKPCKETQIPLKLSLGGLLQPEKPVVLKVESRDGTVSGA

One assay has as its target Mitogen-activated protein kinase 10 (Mus musculus) (UniProt Q61831). Description: JNK3 AlphaScreen Assay (AID 530).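 Further: kinase came from lysate of stimulated human HepG2 cells; signal reports phosphorylation of biotinylated GST-cJun 1-79 at Ser73 with 10 µM ATP.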 As to conditions: JNK3 lysate, c-Jun phosphorylation; series mostly up to 57.1 µM. Summed up:
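Compound titrations were preincubated 15 minutes at room temperature with substrate, antibody and pre-activated JNK3-containing HepG2 lysate. Reactions were started with 10 uM ATP and stopped with EDTA-containing bead buffer for AlphaScreen detection.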
On the technique in general: In Alpha technology, singlet oxygen from a donor bead excites a nearby acceptor bead.
With `COC(=O)C1(C)C=CC2(CCCCC2)N1C(C)=O` (centres undefined), the compound was classed as inactive.

In the case of `C[C@@H](C(=O)Nc1ccc2ccccc2c1)[C@@H]1C[C@@]1(C)[C@@H](NS(=O)(=O)c1ccccc1)c1ccccc1`, the compound was classed as inactive.

On to `C[C@@H](C(=O)NCc1ccccc1)[C@H]1C[C@]1(C)[C@H](NC(=O)OCc1ccccc1)c1ccccc1`, for which the outcome was inactive. Same read-out and setting: the same measure for `COc1ccc2nc3c(c(-c4ccccc4)c2c1)CCC3`: “inactive”.

In the case of `COC(=O)[C@H]1C[C@@H]1[C@H](NS(=O)(=O)c1ccc2ccccc2c1)c1ccccc1`, the outcome was inactive. On the same count and under the same terms, the result for `COC(=O)[C@@]1(Cc2ccc(OC)cc2)[C@H]2c3cc(C(=O)N4CCCC4)n(Cc4ccc(O)c(OC)c4)c3C[C@H]2CN1C(=O)c1ccccc1` reads “inactive”; that for `COC(=O)[C@@]1(Cc2ccc(OC)cc2)[C@H]2c3cc(C(=O)N(C)C)n(CCc4ccccn4)c3C[C@H]2CN1C(=O)c1ccccc1`, “inactive”; that for `COC(=O)[C@@]1(Cc2ccc(OC)cc2)[C@H]2c3cc(C(=O)N(C)C)n(CCF)c3C[C@H]2CN1C(=O)c1ccccc1`, “inactive”. With `COCCn1c(C(=O)N(C)C)cc2c1C[C@H]1CN(C(=O)c3ccccc3)[C@@](Cc3ccc(F)cc3)(C(=O)OC)[C@@H]21`, the compound was classed as inactive. Consider `COC(=O)[C@@H]1C[C@H]1[C@@H](NC(C)=O)c1ccccc1`, for which the call was inactive.

With `COC(=O)[C@H]1C[C@@H]1[C@H](NC(C)=O)c1ccccc1`, the outcome was inactive. As to `CC(C)=C1C(=O)C(c2ccccc2)=C2CN3C(=O)N(CCc4ccccc4)C(=O)[C@]3(C)[C@H]21`, the compound was classed as inactive. Same read-out and setting: the same measure for `COC(=O)[C@@]1(Cc2ccc(OC)cc2)[C@H]2c3cc(C(=O)N(C)C)n(Cc4cc(C)n(C)n4)c3C[C@H]2CN1C(=O)c1ccccc1`: “inactive”; for `COC(=O)[C@@]1(Cc2ccc(OC)cc2)[C@H]2c3cc(C(=O)N4CCCC4)n(Cc4ccc(OC)c(OC)c4)c3C[C@H]2CN1C(=O)c1ccccc1`: “inactive”; for `COC(=O)[C@@]1(Cc2ccccc2)[C@H]2c3cc(C(=O)N(C)C)n(Cc4ccc(O)c(OC)c4)c3C[C@H]2CN1C(=O)c1ccccc1`: “inactive”.

`COC(=O)[C@@]1(Cc2ccccc2)[C@H]2c3cc(C(=O)N(C)C)n(Cc4ccccc4)c3C[C@H]2CN1C(=O)c1ccccc1`: the compound was classed as inactive. As for `COC(=O)[C@@]1(Cc2ccc(OC)cc2)[C@H]2c3cc(C(=O)N(C)C)n(CCc4c[nH]c5ccc(O)cc45)c3C[C@H]2CN1C(=O)c1ccccc1`, the result was inactive. On the same count and under the same terms, the same measure for `COC(=O)[C@@]1(Cc2ccc(OC)cc2)[C@H]2c3cc(C(=O)N(C)C)n(Cc4nc5ccccc5[nH]4)c3C[C@H]2CN1C(=O)c1ccccc1`: “inactive”; for `CCC[C@@H]1C[C@@]1(CCC)C(NP(=O)(c1ccccc1)c1ccccc1)c1ccc(Cl)cc1` (some centres undefined): “inactive”; for `COc1ccc(CNC(=O)[C@H](C)[C@@H]2C[C@@]2(C)[C@@H](NC(=O)OCc2ccccc2)c2ccccc2)cc1OC`: “inactive”.

Regarding `COC(=O)[C@@]1(Cc2ccc(F)cc2)[C@H]2c3cc(C(=O)N4CCCC4)n(CCc4ccccn4)c3C[C@H]2CN1C(=O)c1ccccc1`, the result was inactive.

On to `C[C@@H](C(=O)Nc1ccc2ccccc2c1)[C@H]1C[C@]1(C)[C@H](NS(=O)(=O)c1ccccc1)c1ccccc1`, for which the compound was classed as inactive.

The next assay concerns the target Cytochrome P450 3A4 (Homo sapiens) (UniProt P08684). Description: qHTS Assay for Activators of Cytochrome P450 3A4 (AID 885; active means well fitted curve in the direction sought with a large enough effect; an effect the other way counts as inactive or inconclusive; further: nearly all actives have a fitted effect of over 65% in size). Particulars: recombinant CYP3A4, Luciferin-PPXE luminescence, 60 min; series mostly up to 57.1 µM. The method in brief:
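20nM CYP3A4 + 25uM Luciferin-PPXE (=KM), 200mM KPO4; cpd 10 min RT; NADPH regen, 60 min RT; stop w/ detection buffer, 20 min; luminescence. Normalized to 57 uM ketoconazole.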
Background: In qHTS, concentration-response curves come from the screen itself.
As for `CS(C)(=O)=O`, the Potency entry is “inactive”. Take `COc1ccc(-c2c(O)c3c(OC)c4c(cc3oc2=O)OC(C)(C)CC4)cc1`: the Potency entry is “inactive”.

For `COC1=CC(=O)C=C(OC)C1=O`, the Potency entry is “inactive”.

For the compound `COC(=O)CC1[C@@]2(C)C[C@@]34OC5(C)OC6(CC[C@@]7(C)C(c8ccoc8)OC(=O)C(C(C)=O)C7[C@]6(O5)C(O)[C@@]3(O)C2O)[C@]14C` (some centres undefined), the Potency result is “inactive”. On the same count and under the same terms, the same measure for `CCCN1CC(CSC)C[C@H]2c3cccc4[nH]cc(c34)C[C@H]21` (some centres undefined): “inactive”. `Oc1ccc2c(c1)OCC1c3cc4c(cc3OC21)OCO4` (centres undefined): the Potency entry is “inactive”.

Test system in a further assay: not listed separately
Kind of assay: Confirmation and Secondary Assay for Modulators of Hemoglobin Beta Chain Splicing at IVS2 654 locus (AID 910; active means well fitted curve in the direction sought with a large enough effect; an effect the other way counts as inactive or inconclusive;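 further: HeLa cells stably carrying EGFP split by mutant beta-globin IVS2-654 intron; per-well total GFP intensity by laser scanning cytometry after 2-day treatment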). As to conditions: HeLa EGFP-654 splicing reporter, GFP fluorescence, 48 h; series mostly up to 46.1 µM. Summed up: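 Readout: per-well total peak green fluorescence (488 nm ex, 500–520 nm em) from objects 5–250 µm, reflecting correct splicing of an EGFP-654 reporter. Compounds were applied for 2 days at 37 °C to overnight-plated HeLa EGFP-654 cells; controls were DMSO and 500 nM IVS2-654 PNA.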
Turning to `OC1C=C2CCN3Cc4cc5c(cc4C(C1O)C23)OCO5` (centres undefined), the call was inactive. For `C[N+]1(C)C2CC(OC(=O)C(CO)c3ccccc3)CC1C1OC12` (centres undefined), the compound was called inactive. Same read-out and setting: the result for `COc1cc(C2c3cc4c(cc3C(OC3OC5COC(C)O[C@@H]5C(O)C3O)C3COC(=O)C23)OCO4)cc(OC)c1O` (some centres undefined) reads “inactive”; that for `CNC1C(O)C2OC3OC(C)CC(=O)[C@@]3(O)O[C@H]2[C@H](NC)C1O` (some centres undefined), “inactive”; that for `CNC1C(O)C(O[C@H]2C(O)[C@@H](OC3OC(CN)=CCC3N)[C@H](N)C[C@@H]2N)OC[C@]1(C)O` (some centres undefined), “inactive”. As to `NC(N)=Nc1nc(CSCC/C(N)=N\S(N)(=O)=O)cs1`, the result was inactive.

With `CCCN1CC(CSC)C[C@H]2c3cccc4[nH]cc(c34)C[C@H]21` (some centres undefined), the outcome was inactive. Still for that read-out and setting: the result for `C[C@]12CCC(=O)C=C1CCC1C2C(O)C[C@]2(C)C1CC[C@]2(O)C(=O)COC(=O)CCC(=O)O` (some centres undefined) reads “inactive”; that for `Oc1ccc2c(c1)OCC1c3cc4c(cc3OC21)OCO4` (centres undefined), “inactive”.

On to `CC1C(NC(=O)/C(=N/OC(C)(C)C(=O)O)c2csc(N)n2)C(=O)N1S(=O)(=O)O` (centres undefined), for which the compound was called inactive. Regarding `Cc1nnc(SCC2=C(C(=O)O)N3C(=O)C(NC(=O)Cn4cnnn4)[C@@H]3SC2)s1` (some centres undefined), the result was inactive.
